Source: PubChem
DT40 TDP1 CPT: growth inhibition of DT40 Tdp1-/-;hTDP1 cells with camptothecin (screen for TDP1 inhibitors); chicken DT40 Tdp1-/-;hTDP1 cells + 20 nM CPT, ATP luminescence, 48 h; Potency, µM (top dose mostly 46.2 µM), without a hit: at the highest dose activity change, negative = growth inhibition, actives largely listed as inhibitors; 420,000 compounds, 12% hits; also: % is scaled to controls: 0 for no effect and ±100 for the full control effect; nearly all actives have a fitted effect of over 55% in size
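Chicken DT40 Tdp1-/- cells stably complemented with human TDP1 were seeded at 400 cells/well in medium containing 20 nM camptothecin, exposed to pin-transferred compounds, and grown at 37 °C for at least 48 hr. Viability was read as ATP luminescence.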
DT40 TDP1 no CPT: qHTS for Inhibitors of human tyrosyl-DNA phosphodiesterase 1 (TDP1): qHTS in cells in absence of CPT; DT40 Tdp1-/- hTDP1 cells, no CPT, ATP luminescence, 48 h; Potency, µM (titrated, usually from 46.2 µM), inactives show at the highest dose activity change, negative = growth inhibition, usual class: inhibitors; 420,000 compounds, 15% hits; also: % is scaled to controls: 0 for no effect and ±100 for the full control effect; nearly all actives have a fitted effect of over 55% in size
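Chicken DT40 Tdp1-/- cells complemented with human TDP1, screened without camptothecin (DMSO vehicle only), 400 cells/well. Compounds pin-transferred, cells incubated at 37 °C for at least 48 hr. Growth read as ATP-dependent luminescence (CellTiter-Glo, 30 min at RT).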
TDP1 inh: inhibitors of human tyrosyl-DNA phosphodiesterase TDP1; Q9NUW8; recombinant TDP1, AlphaScreen DNA substrate cleavage; Potency, µM (titrated, usually from 130 µM), inactives show at the top dose activity change, negative = inhibition, usual class: inhibitors; 350,000 compounds, 0.28% hits; AID 485290; also: % is scaled to controls: 0 for no effect and ±100 for the full control effect; nearly all actives have a fitted effect of over 40% in size
Target sequence (Q9NUW8 whole entry, looked up): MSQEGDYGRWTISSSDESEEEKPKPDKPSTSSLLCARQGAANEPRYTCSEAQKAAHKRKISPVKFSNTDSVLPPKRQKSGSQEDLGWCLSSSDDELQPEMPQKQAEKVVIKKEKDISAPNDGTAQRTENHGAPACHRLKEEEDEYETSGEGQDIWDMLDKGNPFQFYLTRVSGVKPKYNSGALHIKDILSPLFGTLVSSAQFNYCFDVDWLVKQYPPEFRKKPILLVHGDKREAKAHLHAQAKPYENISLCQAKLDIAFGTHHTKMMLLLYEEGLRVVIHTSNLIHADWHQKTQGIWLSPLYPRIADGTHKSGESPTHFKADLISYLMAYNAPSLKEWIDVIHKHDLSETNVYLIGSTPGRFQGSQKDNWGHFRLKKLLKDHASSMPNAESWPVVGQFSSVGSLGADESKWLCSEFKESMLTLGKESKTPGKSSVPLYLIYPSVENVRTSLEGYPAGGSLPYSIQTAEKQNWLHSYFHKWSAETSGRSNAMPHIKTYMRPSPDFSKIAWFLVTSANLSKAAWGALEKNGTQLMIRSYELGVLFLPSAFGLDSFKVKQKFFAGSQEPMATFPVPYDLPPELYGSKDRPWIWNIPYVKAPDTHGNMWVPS
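Recombinant human Tdp1 (E. coli-expressed, 1 nM final) preincubated with compounds 15 min at room temperature, then 5'-biotin/3'-phosphotyrosine-FITC DNA substrate (15 nM final) added for 5 min. AlphaScreen beads (10 ug/ml final) added 10 min; cleavage lowers signal.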
ClpP mod: qHTS Assay for Activators of ClpP. 340,000 compounds, 1.9% hits. Potency, µM (highest dose often 57.5 µM), for inactives: at the top dose activity change, negative = active. purified B. subtilis ClpP, FRET peptide cleavage, 20 min. ATP-dependent Clp protease proteolytic subunit (Bacillus subtilis (strain 168)), P80244; active = well fitted falling curve with a large enough effect; inconclusive = small, poorly fitted or top-dose-only effect; inactive = no such curve, though single readings can be large or run the other way; also: the source files actives as falling curves though it sought activators and does not explain the sign; nearly all actives have a fitted effect of over 65% in size
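ClpP 10 microg/mL final, pH 8 Tris/KCl buffer with BSA, glycerol, Tween-20; compound pinned in; FRET-FV substrate; RT 20 min; Ex320/Em430; ΔFRET vs ADEP 5.8 microM, DMSO, no enzyme.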
Numbers without * were called inactive; ? = inconclusive; . = no result shown; ! = not active in a repeat; [ ] = another dose, or the depositor's remark. A selection: hits, their analogues and other compounds. The true share with any hit is near 17%. Unless noted, calls follow the shape of the dose curve; as a rule, active = well fitted curve in the direction sought with a large enough effect; inconclusive = small, poorly fitted or top-dose-only effect, or another doubt; inactive = no such curve, though single readings can be large; an effect the other way counts as inactive or inconclusive. Potency is read from the fitted curve at half-maximal effect.

SMILES	DT40 TDP1 CPT	DT40 TDP1 no CPT	TDP1 inh	ClpP mod
CN1CCC(C)(O)C2CCCCC21 (configuration not stated)	10%	-3%	-1%	0%
Cc1nc2cc(C(F)(F)F)ccc2n1C1CCN(Cc2nnnn2Cc2ccc3c(c2)OCO3)CC1	29µM*	16µM*	-11%	-3%
CC(=O)NC1=C(N2CC2C)C(=O)C(NC(C)=O)=C(N2CC2C)C1=O (configuration not stated)	1.8µM*	4.6µM*	.	2%
CSCCC(c1nnnn1-c1c(C)cccc1C)N1CCC(n2c(=O)[nH]c3ccccc32)CC1 (configuration not stated)	26µM*	18µM*	.	-2%
FC(F)(F)c1ccc2c(c1)ncn2C1CCN(Cc2nnnn2C2CCCCC2)CC1	?	?	-2%	2%
COc1ccc(CCNCc2c(OC)ccc3ccccc23)cc1	13µM*	13µM*	.	-1%
CCOP(=O)(OCC)C(NC(=O)Nc1ccc(Cl)c(Cl)c1)c1ccccc1 (configuration not stated)	?	16µM*	-1%	3%
COc1ccc(-n2nnnc2C(c2cc3ccccc3o2)N2CCC(n3c(=O)[nH]c4ccccc43)CC2)cc1 (configuration not stated)	?	23µM*	.	-4%
COc1cc([N+](=O)[O-])c2nc(C)ccc2c1[N+](=O)[O-]	9.2µM*	10µM*	.	2%
COc1ccc(Cl)cc1NC(=O)CN1C(=O)CN=C(c2ccccc2)c2cc(Cl)ccc21	?	15µM*	5%	-3%
Cc1ccc2c(c1)CC1(CN2C)C(=O)NC(=O)N(C(C)C)C1=O (configuration not stated)	18µM*	?	1%	1%
CCN1CCN(C(=O)COc2cc(=O)n(CC)c3ccccc23)CC1	1%	1%	-7%	-11%
CN[C@@H](C)[C@H](O)c1ccccc1	18%	-11%	18%[56.1 µM]	1%
CCc1cccc(NC(=O)CN2C(=O)CN=C(c3ccccc3F)c3cc(Cl)ccc32)c1	?	?	9%	-3%
CS(=O)(=O)c1ccc(C(=O)C2C(=O)CCCC2=O)c([N+](=O)[O-])c1	-30%[92.5 µM]	?	.	.
Cc1cc(O)c2c3c(c(=O)oc2c1)CCC(C)C3 (configuration not stated)	15µM*	12µM*	3%	-5%
CN1CCCC2(CCN(C(=O)c3ccncc3)CC2)C1	-2%	4%	.	.
C=CC[N+]1(C)CC[C@]23c4c5ccc(O)c4O[C@H]2C(=O)CC[C@@]3(O)[C@H]1C5 (some centres not stated)	12%	0%	.	0%
CC(C)(C)OC(=O)c1ncn2c1[C@@H]1CCCN1C(=O)c1c(Br)cccc1-2	6%	?	9%	.
COP(=O)(OC)Oc1ccc(C(O)C(Cl)(Cl)Cl)cc1 (configuration not stated)	17%	-7%	.	0%
O=C(Cn1c(=O)oc2cc(S(=O)(=O)N3CCCC3)ccc21)Nc1cccc(C(F)(F)F)c1	13µM*	15µM*	5%	-1%
COC(=O)CCCc1[se]c2ccccc2c1I	.	.	1%	.
COC(=O)c1c(C)n(Cc2ccco2)c2ccc(O)cc12	?	?	2%	-2%
COc1ccc(C(=O)C2CCCN(CCO)C2)c(C)c1 (configuration not stated)	-14%	?	1%	.
Cc1ncc2n1-c1ccc(Cl)cc1C(c1ccccc1F)=NC2O (configuration not stated)	.	.	13%	.
SMILES	DT40 TDP1 CPT	DT40 TDP1 no CPT	TDP1 inh	ClpP mod
CCOC(=O)c1ccc(NC(=O)c2cccn(Cc3ccc(C)cc3)c2=O)cc1	?	-26%	3%	-1%
O=C(CN1CC(c2ccccc2)CC1=O)Nc1ccc(F)cc1 (configuration not stated)	2.9µM*	-15%	0%	1%
O=C1OC(=O)C2C3CCC(O3)C12 (configuration not stated)	11%	-10%	?	.
CCOC(=O)C12C(=O)OCC1C2c1ccccc1 (configuration not stated)	7%	-14%	.	1%
CC(=O)OCC(N)C(=O)c1ccccc1 (configuration not stated)	.	.	1%	.
Cc1ccc(Cl)cc1N1CCN(CCN)CC1	16µM*	?	2%	1%
COC(=O)[C@@H]1C[C@@]1(C)[C@@H](NP(=O)(c1ccccc1)c1ccccc1)c1ccccc1	?	21µM*	4%	0%
COC(=O)C1=C(c2ccc(F)cc2OCc2ccccc2)C[C@@H]2CC[C@H]1N2C(=O)NCc1ccccc1Br	?	16µM*	1%	1%
C[C@]12CCC(=O)C=C1CCC1C2CC[C@@]2(C)C1CC[C@@H]2O (some centres not stated)	0%	-24%	2%	.
O=[N+]([O-])c1ccc(-c2ccccc2)c([As](=O)(O)O)c1	13µM*	9.2µM*	0%	-2%
COc1cc2nc(N(C)C)c(CNCCc3c[nH]c4ccccc34)cc2c(OC)c1OC	6%[9.04 µM]	-18%	.	.
Cc1ccccc1-n1c(CNc2ccccc2)nc2ccccc2c1=O	?	?	.	-4%
NC(=O)OCCCc1ccccc1	5.3µM*!	21µM*!	6%	-1%
COc1ccc(C2CC(=O)Oc3c2c(=O)oc2ccccc32)c(OC)c1OC (configuration not stated)	-12%	-3%	1%	?
CC1(C)Cc2c(sc3nc4n(-c5ccccc5)c(=O)c(CCC(=O)O)nn4c(=O)c23)CO1	?	-29%	10%	.
CC(C)=CC1C(C(=O)OCN2C(=O)C3=C(CCCC3)C2=O)C1(C)C (configuration not stated)	-28%	-23%	.	.
CCOC(=O)[C@]12Cc3cc(OC)ccc3[C@H]1N(C)C(=O)c1cc(OC)ccc12	?	16µM*	.	0%
Cc1nc(C)c(C(=O)NN=Cc2ccc(N(CCCl)CCCl)cc2)s1	?	12µM*	.	?
CC(C)(COC(=O)C(c1ccccc1)c1ccccc1)CN1CCOCC1	?	21µM*	.	.
Nc1ccc([N+](=O)[O-])cc1N	.	.	15%	.
Oc1c(C(Nc2cccnc2)c2ccccc2F)ccc2cccnc12 (configuration not stated)	?	?	.	4%
CC(C)CN1CCCC2(CCN(C(=O)c3ccncc3)CC2)C1	2%	1%	.	.
O=[N+]([O-])c1cccc(NP(=O)(N2CC2)N2CC2)c1	2.1µM*	6.5µM*	.	.
CC(=O)O[C@@]12CO[C@@H]1C[C@H](O)[C@@]1(C)C(=O)[C@H](O)C3=C(C)[C@@H](OC(=O)[C@H](O)[C@@H](NC(=O)c4ccccc4)c4ccccc4)C[C@@](O)([C@@H](OC(=O)c4ccccc4)C12)C3(C)C (some centres not stated)	0.033µM*	0.21µM*	.	1%
O=C(Nc1ccccc1)c1ccccc1I	.	.	27%	.
CC(C)OP(=O)(Oc1ccc(C(O)C(Cl)(Cl)Cl)cc1)OC(C)C (configuration not stated)	?	18µM*	4%	3%
